Experiment [1] in a line: optical density shifts of acrAB sulA E. coli – strain DRC41, OD650, 48 h, E. coli filamentation inducer project, primary screen (AID 1152).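 Further: E. coli MC1000 strain DRC41 lacking acrAB efflux pump and sulA.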 The conditions noted are these: higher = more signal, called active from +8 up or from −8 down.
The nature of experiment [2]: probe aLefty1 binding on compound microarray – biochemical, small-molecule microarray, 635/667 nm fluorescence, primary screen (AID 1153).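 Further: score merges spot fluorescence with signal-to-noise ratio from the scanned slide images.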 The conditions noted are these: higher = more signal.
Experiment [3] can be described thus: plasmodial surface anion channel blockers, osmotic lysis – cell-based, P. falciparum Indochina, OD700, 1 h, primary screen (AID 1154). The conditions noted are these: P. falciparum Indochina infected RBC osmotic lysis, higher = more signal, called active from +8 up or from −8 down.
Experiment [4] can be described thus: plasmodial surface anion channel blockers, osmotic lysis – cell-based, P. falciparum Indochina, OD700, 2 h, primary screen (AID 1155).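 Further: lysis reports solute entry through the parasite surface anion channel PSAC.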 The conditions noted are these: P. falciparum Indochina infected erythrocytes, higher = more signal, called active from +8 up or from −8 down.
A short description of experiment [5]: changes in parasitized red cell lysis, either direction – P. falciparum Indochina, OD700, 3 h, PSAC antagonist project, primary screen (AID 1156). The conditions noted are these: P. falciparum-infected erythrocytes, osmotic lysis, higher = more signal, called active from +8 up or from −8 down.
Experiment [6] is described as follows: plasmodial surface anion channel blockers, osmotic lysis – cell-based, P. falciparum Indochina, OD700, 18 h, primary screen (AID 1157). The conditions noted are these: P. falciparum Indochina infected erythrocytes, osmotic lysis OD700, 18 h; higher = more signal, called active from +8 up or from −8 down.
A short description of experiment [7]: S6 kinase pathway phospho-S6 level changes – cell-based, A549, cytoblot, luminescence, serum-stimulated, primary screen (AID 1158).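 Further: serum-stimulated A549 lung adenocarcinoma cells; signal is phosphorylated S6 detected by cytoblot immunostaining with HRP secondary.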 The conditions noted are these: 5 h, higher = more signal.
For experiment [8], the target named is NADPH oxidase 2 (Homo sapiens) (UniProt P04839). Description: compounds shifting NOX2 Amplex Red fluorescence – cell-based, HEK293-NOX2, PMA-stimulated, NOX inhibitor project, primary screen (AID 1159). Further: test concentration not given here. The conditions noted are these: 45 min, higher = more signal, called active from +8 up or from −8 down.
Experiment [9] has as its target NADPH oxidase 4 (Homo sapiens) (UniProt Q9NPH5). The experiment can be described thus: compounds shifting NOX4 Amplex Red fluorescence – cell-based, HEK293-NOX4, tetracycline-induced, NOX inhibitor project, primary screen (AID 1160). The conditions noted are these: HEK293-NOX4, Amplex Red H2O2 fluorescence, 45 min; higher = more signal, called active from +8 up or from −8 down.

Experiment [10] addresses NADPH oxidase 5 (Homo sapiens) (UniProt Q96PH1). Description: compounds shifting NOX5 Amplex Red fluorescence – cell-based, HEK293-NOX5, NOX inhibitor project, primary screen (AID 1161). The conditions noted are these: HEK293-NOX5, ionomycin, 45 min, higher = more signal.
Experiment [11] in a line: compound effects on lung adenocarcinoma cell viability – A549, calcein-AM fluorescence, 48 h, basal, profiling panel (AID 1162). Further: test concentration not given here. The conditions noted are these: higher = more signal.
Experiment [12] is described as follows: compound effects on differentiated 3T3-L1 adipocyte viability – cell-based, 3T3-L1 adipocytes, calcein-AM fluorescence, 48 h, basal, profiling panel (AID 1163). Further: test concentration not given here. The conditions noted are these: 3T3-L1 adipocytes viability, higher = more signal.
The nature of experiment [13]: compound effects on hepatocellular carcinoma cell viability – HepG2, calcein-AM fluorescence, 48 h, basal, profiling panel (AID 1164). Further: test concentration not given here. The conditions noted are these: higher = more signal.
Experiment [14] in a line: compound effects on multiple myeloma cell viability – MM1S, calcein-AM fluorescence, 48 h, basal, profiling panel (AID 1165). Further: test concentration not given here. The conditions noted are these: higher = more signal.
Experiment [15] in a line: calcein-AM signal in unstimulated myeloma cells – cell-based, calcein-AM fluorescence, 48 h, PK04 Diversity Set, profiling panel (AID 1166).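 Further: cells grown under basal conditions without added stimulus; test concentration not given here.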 The conditions noted are these: RPMI8226 myeloma viability, higher = more signal.
The nature of experiment [16]: JC-1 mitochondrial signal, unstimulated HepG2 cells – cell-based, JC-1 fluorescence, 24 h, 100 nL compound, profiling panel (AID 1167). Further: test concentration not given here. The conditions noted are these: HepG2 mitochondrial potential, higher = more signal.
The nature of experiment [17]: JC-1 mitochondrial signal, unstimulated adipocytes – cell-based, JC-1 fluorescence, 3T3-L1 adipocytes, 24 h, 100 nL compound, profiling panel (AID 1168). Further: test concentration not given here. The conditions noted are these: JC-1 mitochondrial fluorescence, higher = more signal, called active from +8 up or from −8 down.
The nature of experiment [18]: JC-1 mitochondrial signal, unstimulated myeloma cells – cell-based, JC-1 fluorescence, RPMI8226, 24 h, 100 nL compound, profiling panel (AID 1169). Further: test concentration not given here. The conditions noted are these: JC-1 mitochondrial potential fluorescence, higher = more signal.
The nature of experiment [19]: JC-1 mitochondrial signal, unstimulated MM1S myeloma – cell-based, JC-1 fluorescence, 24 h, 100 nL compound, profiling panel (AID 1170). Further: test concentration not given here. The conditions noted are these: MM1S mitochondrial potential, higher = more signal.
Experiment [20] can be described thus: resazurin metabolic signal in A549 cells – cell-based, resazurin fluorescence, 24 h, PK04 Diversity Set, profiling panel (AID 1171). Further: test concentration not given here. The conditions noted are these: A549 viability, higher = more signal, called active from +8 up or from −8 down. Background: The colour change of resazurin is a common sign of viable cells or microbes.

Activity calls are given as the source filed them.

The values that follow come from PubChem BioAssay.

NADPH oxidase 4 (Homo sapiens), sequence (Q9NPH5 whole entry, looked up): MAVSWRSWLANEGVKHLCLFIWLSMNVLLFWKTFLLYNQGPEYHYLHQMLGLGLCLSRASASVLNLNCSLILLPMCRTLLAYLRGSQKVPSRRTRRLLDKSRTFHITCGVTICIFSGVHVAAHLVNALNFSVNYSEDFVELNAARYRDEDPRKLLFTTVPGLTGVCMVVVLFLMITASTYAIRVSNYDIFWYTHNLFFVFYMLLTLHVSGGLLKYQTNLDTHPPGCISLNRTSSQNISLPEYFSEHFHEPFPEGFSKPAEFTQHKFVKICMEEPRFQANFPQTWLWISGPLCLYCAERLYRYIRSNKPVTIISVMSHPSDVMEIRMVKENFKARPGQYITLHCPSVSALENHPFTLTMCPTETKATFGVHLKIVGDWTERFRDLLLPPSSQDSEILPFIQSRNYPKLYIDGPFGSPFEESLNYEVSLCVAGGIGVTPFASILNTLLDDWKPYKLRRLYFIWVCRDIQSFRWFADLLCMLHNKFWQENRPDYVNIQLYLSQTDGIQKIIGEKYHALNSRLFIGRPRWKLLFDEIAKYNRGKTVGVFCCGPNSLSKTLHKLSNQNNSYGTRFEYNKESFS
NADPH oxidase 5 (Homo sapiens), sequence (Q96PH1 whole entry, looked up): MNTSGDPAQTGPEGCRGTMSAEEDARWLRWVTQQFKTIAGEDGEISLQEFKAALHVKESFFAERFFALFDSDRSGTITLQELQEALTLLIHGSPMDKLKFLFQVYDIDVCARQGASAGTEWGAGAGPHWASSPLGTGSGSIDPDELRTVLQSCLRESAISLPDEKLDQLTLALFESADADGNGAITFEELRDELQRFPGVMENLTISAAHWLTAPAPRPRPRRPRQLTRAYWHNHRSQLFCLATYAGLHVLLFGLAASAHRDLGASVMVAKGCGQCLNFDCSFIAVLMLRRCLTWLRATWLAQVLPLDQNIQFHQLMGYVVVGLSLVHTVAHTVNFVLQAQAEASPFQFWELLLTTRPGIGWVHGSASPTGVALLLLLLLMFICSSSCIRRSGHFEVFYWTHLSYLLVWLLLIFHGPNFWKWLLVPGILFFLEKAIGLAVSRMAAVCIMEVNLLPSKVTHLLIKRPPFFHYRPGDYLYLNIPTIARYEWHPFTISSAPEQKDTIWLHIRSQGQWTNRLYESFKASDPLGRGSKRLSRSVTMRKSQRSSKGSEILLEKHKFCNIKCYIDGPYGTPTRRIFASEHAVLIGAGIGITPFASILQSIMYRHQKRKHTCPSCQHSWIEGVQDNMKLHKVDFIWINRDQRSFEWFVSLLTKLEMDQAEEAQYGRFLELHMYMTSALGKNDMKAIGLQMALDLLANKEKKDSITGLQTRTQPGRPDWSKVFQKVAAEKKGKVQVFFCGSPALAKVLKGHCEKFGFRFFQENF
NADPH oxidase 2 (Homo sapiens), sequence (P04839 whole entry, looked up): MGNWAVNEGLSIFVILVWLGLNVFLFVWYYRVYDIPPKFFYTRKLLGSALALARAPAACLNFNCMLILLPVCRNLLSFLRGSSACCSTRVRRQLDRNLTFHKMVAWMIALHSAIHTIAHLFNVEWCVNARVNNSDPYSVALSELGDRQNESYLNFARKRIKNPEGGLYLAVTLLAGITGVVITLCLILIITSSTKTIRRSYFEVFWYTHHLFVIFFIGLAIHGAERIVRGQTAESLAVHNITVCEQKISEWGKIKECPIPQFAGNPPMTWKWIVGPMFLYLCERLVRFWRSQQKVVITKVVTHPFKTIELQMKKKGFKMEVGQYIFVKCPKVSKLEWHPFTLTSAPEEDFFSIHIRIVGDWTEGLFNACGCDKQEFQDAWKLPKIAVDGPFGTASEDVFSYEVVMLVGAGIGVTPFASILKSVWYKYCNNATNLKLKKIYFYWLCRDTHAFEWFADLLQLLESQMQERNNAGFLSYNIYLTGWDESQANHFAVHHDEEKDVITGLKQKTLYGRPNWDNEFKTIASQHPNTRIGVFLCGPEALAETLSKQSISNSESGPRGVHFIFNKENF

On to `C[N+](C)(C)CCCC[C@@H]1NC(=O)[C@H]2C[C@@H](C(=O)NCCCCCCNC(=O)CS)[C@@H](c3cccc(OCCO)c3)N2C1=O`, for which the z-score in experiment [1] is 0.415 (inactive); in experiment [3], 3.29 (inactive); in experiment [4], 0.679 (inactive); in experiment [5], 1.8 (inactive); in experiment [6], 0.0805 (inactive); in experiment [7], 0.0934. Also, the z-score in experiment [8] was 1.18 (inactive); in experiment [9] it was 0.639 (inactive); in [10] it was 1.24; in experiment [11], -1.42; in experiment [12] it was -0.132; in [13], -0.153. Further, the z-score in experiment [14] is 0.0157; in [15], -0.682; in experiment [16], 0.325; in [17] it was 0.0973 (inactive); in [18] it was -0.277; in experiment [19], -0.326. Also, the z-score in experiment [20] is -0.257 (inactive). In addition, in [2], the composite z-score was 0.0774.

For `O=C(NC1CC1)[C@@H]1c2ccccc2C(=O)N(Cc2ccccc2Cl)[C@H]1c1ccc(CO)cc1`, the z-score in experiment [1] was 4.2 (inactive); in experiment [3] it was 3.45 (inactive); in experiment [4], 0.652 (inactive); in [5], -1.05 (inactive); in experiment [6], 0.204 (inactive); in experiment [7], 2.67. Moreover, the z-score in experiment [8] was -1.1 (inactive); in experiment [9], 0.54 (inactive); in experiment [10], 0.33; in [11], 3.23; in [12] it was 1.4; in [13], 2.25. Also, the z-score in experiment [14] was -0.867; in [15], 0.97; in experiment [16], 2.95; in experiment [17] it was 0.623 (inactive); in experiment [18] it was -0.566; in experiment [19], 1.41. Also, the z-score in experiment [20] is 1.76 (inactive). Further, the composite z-score in [2] stood at 0.208.

On to `COC(=O)c1c(CC[C@@H](CO)NC(=O)NCCn2cc(C3(O)CCCC3)nn2)oc(C(C)=O)c1C(=O)OC`, for which the z-score in [1] is -1.2 (inactive); in [3] it was 2.06 (inactive); in experiment [4] it was 0.474 (inactive); in experiment [5], 1.29 (inactive); in experiment [6], 0.533 (inactive); in [7], -0.359. Also, the z-score in [8] is -0.278 (inactive); in experiment [9], 0.233 (inactive); in experiment [10], -0.666; in [11], -0.298; in experiment [12] it was 0.154; in experiment [13], 0.122. Besides, the z-score in experiment [14] was 0.454; in [15] it was 0.206; in [16] it was -0.0184; in experiment [17], -0.543 (inactive); in experiment [18], 0.586; in experiment [19], -0.152. Further, the z-score in [20] is -0.957 (inactive). Besides, the composite z-score in [2] is -0.403.

For `[N-]=[N+]=Nc1ccccc1[C@H]1OC(c2ccc(OCCCO)cc2)=N[C@@]1(CCS(=O)(=O)c1ccccc1)C(=O)NCC(O)CO` (stereo not given in full), the z-score in [1] is -0.562 (inactive); in experiment [3] it was 29.7 (active); in experiment [4], 28.2 (active); in experiment [5] it was 1.72 (inactive); in [6] it was 2.09 (inactive); in [7], -0.235. Further, the z-score in experiment [8] is 1.09 (inactive); in [9] it was -0.0647 (inactive); in [10], -1.07; in experiment [11], -0.0714; in experiment [12] it was 0.638; in experiment [13], 0.0911. For the same molecule, the z-score in experiment [14] was -0.826; in experiment [15], 0.395; in [16] it was -1.16; in [17], -0.22 (inactive); in [18], 0.311; in [19], -0.0714. Also, the z-score in experiment [20] was 0.859 (inactive). The same molecule returned a composite z-score in experiment [2] of 0.0919.

Regarding `O=C1O[C@H](c2ccccc2)[C@H](c2ccccc2)N2[C@H]1[C@@H](C(=O)N1CCCCCCC1)[C@]1(C(=O)Nc3ccc(C#CCCO)cc31)[C@H]2c1ccccc1OCCO`, the z-score in experiment [1] was 0.609 (inactive); in experiment [3], 1.54 (inactive); in [4] it was 1.19 (inactive); in experiment [5] it was 2.13 (inactive); in experiment [6], 0.565 (inactive); in experiment [7], -0.319. The z-score in [8] is 1.31 (inactive); in experiment [9], 0.959 (inactive); in [10], 1.67; in experiment [11], 0.405; in experiment [12], 0.911; in experiment [13] it was 0.518. Also, the z-score in experiment [14] is -1; in [15] it was -3.71; in [16] it was 0.42; in experiment [17] it was 0.757 (inactive); in experiment [18] it was -1.3; in experiment [19], -1.11. In experiment [20], the z-score was 0.458 (inactive). Further, the composite z-score in experiment [2] was found to be 2.89.
